Compound activity: PubChem, National Center for Advancing Translational Sciences (NCATS)
HCV inh: blocks hepatitis C virus. Huh7.5.1 HCVcc-Cre infection, luciferase reporter, 44 h. Potency, µM (highest dose often 41.8 µM), for the others: at the top dose activity change, negative = inhibition, usual class: inhibitors. actives 3.4% (n = 340,000). AID 651820; note: potency is the fitted concentration of half-maximal effect; % is set by controls: 0 for no effect and ±100 for the full control effect
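After 44 h co-culture of compound, cells and HCVcc-Cre (~0.5 moi), substrate is added for 15 min at room temperature and luciferase measured over 15 sec. Cells were seeded at 1,000/well and pre-cultured 4 h.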
Cycloheximide cs: counter-screen for Shiga toxin inhibitors: cycloheximide protein synthesis inhibition; max response, %; actives 12% (n = 300,000); cell reporter, cycloheximide protein synthesis inhibition counterscreen; in the data active = max response mostly above about 13%, no sharp cut-off; inactive = mostly below about 14%; note: read at 38.3 µM for the half of the compounds with a filed dose; 0% is about no effect
Pf growth 48h: inhibits P. falciparum growth in the first generation, 48 h. P. falciparum luciferase growth in erythrocytes, 48 h. Potency, µM (top dose mostly 28.7 µM), without a hit: at the highest dose activity change, negative = inhibition, hits mostly inhibitors. actives 5.9% (n = 310,000). AID 504832; note: potency is the fitted concentration of half-maximal effect; % is set by controls: 0 for no effect and ±100 for the full control effect
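Luminescence readout; reporter = integrated firefly luciferase in P. falciparum. RBC culture at 2% hematocrit, 0.1% parasitemia final, 37 C/5% CO2; decreased signal taken as growth inhibition.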
Shiga toxin inh: Shiga toxin inhibition; Vero cells, Shiga toxin protein synthesis inhibition reporter; AID 2315; actives 9.2% (n = 290,000); inhibition, % at 38.7 µM; in the data active = inhibition mostly above about 28%, no sharp cut-off; inactive = mostly below about 43%; note: 0% is about no effect
Pf growth 96h: inhibits malaria parasite growth, 96 h. P. falciparum luciferase reporter growth, 96 h. Potency, µM (top dose mostly 28.7 µM), for inactives: top-dose activity change, negative = inhibition, actives largely listed as inhibitors. actives 6.9% (n = 320,000); note: potency is the fitted concentration of half-maximal effect; % is set by controls: 0 for no effect and ±100 for the full control effect
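Two parasite generations (96 h, 37 C, 5% CO2) of compound exposure in infected erythrocytes (0.05% parasitemia, 2% hematocrit). Luciferase-reporter P. falciparum; decreased luminescence indicates inhibited growth, aimed at apicoplast-acting delayed death.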
HCMV antiviral: blocks human cytomegalovirus replication | HFF cells, HCMV-luciferase reporter, 72 h; hits give low values | activity change, negative = inhibition, % at 57.5 µM | actives 4.5% (n = 410,000) | AID 1259415; in the data active = activity change below about -60%; inconclusive = no clear call, values can overlap the other calls; inactive = above about -39%; note: % is set by controls: 0 for no effect and ±100 for the full control effect
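Compounds were evaluated in HFFs infected with an HCMV luciferase reporter virus (MOI 1 PFU/cell). Luciferase in lysates collected 72 h post infection served as the replication measure.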
* = called active by the depositor; ? = inconclusive; · = no result given; + = active, no number; [ ] = dose if it differs, or a comment. An excerpt weighted towards active compounds, which were near 21% of everything screened. Unless noted, calls come from the whole dose curve; as a rule, active = well fitted inhibition curve with a large enough effect; inconclusive = small, poorly fitted or top-dose-only effect, or another doubt; inactive = no such curve, though single readings can be large or run the other way.

SMILES	HCV inh	Cycloheximide cs	Pf growth 48h	Shiga toxin inh	Pf growth 96h	HCMV antiviral
Cc1ccc(S(=O)(=O)N(C)Cc2nc(-c3ccccc3)oc2C)cc1	·	·	·	·	·	-1.0
C/C(=N\NC(=O)c1ccc(F)cc1)c1ccc(N2CCOCC2)cc1	-3.6%	21.2*	0.0%	74.4*	-4.5%	-16.9
Cc1[nH]c(=S)[nH]c(=O)c1CCOc1ccccc1	-2.5%	-4.0	-9.3%	-11.7	·	-11.6
N=c1c2c(-c3ccccc3)c(-c3ccccc3)n(Cc3ccco3)c2ncn1CCCN1CCOCC1	7.08µM*	-5.2	?	16.0	18.2%	-97.5*
COc1cc(/C=C/C(=O)OCC(=O)NC(=O)NC23CC4CC(CC(C4)C2)C3)ccc1OCC#N	?	-3.4	14.7µM*	-7.2	?	-13.0
O=C(CNC(=S)NC(=O)c1ccccc1Br)c1ccccc1	16.8%	14.8	15.2%	18.5	8.7%	13.8
CCC(NC(=O)C1C2C=CC(C2)C1C(=O)O)c1ccc(C)cc1 (stereo not drawn)	11.3%	-4.3	-8.1%	10.1	?	34.0
CC(=O)Nc1ccc(S(=O)(=O)N2CCOCC2)cc1	15.0%	-3.0	0.4%	-3.1	2.94µM*	-6.7
COC(=O)c1ccc(NC(=O)Nc2ccc([N+](=O)[O-])cc2)cc1	?	-0.1	?	-7.1	-7.3%	-22.7
CN(C)S(=O)(=O)c1cccc(NC(=O)CSc2nc3ccccc3n2-c2ccccc2)c1	?	5.8	?	-6.5	?	-87.6*
CN1C(=O)[C@@H]2[C@@H]3C[C@@H]([C@H]4ON=C(c5ccc(Cl)cc5)[C@@H]34)[C@@H]2C1=O	-9.5%	-2.7	5.1%	-10.7	-16.3%	?
c1ccc(C[C@H]2CN=C(Nc3ccccc3)N2CCCC2CCCCC2)cc1	3.98µM*	·	·	·	·	-61.0*
Cc1csc2nc(CNC(=O)C3CCCCC3)cn12	-0.2%	13.1*	9.4%	9.8	4.9%	51.0
CC(=O)Nc1cccc(NC(=O)C(=O)c2cn(CC(=O)N3CCCCC3)c3ccccc23)c1	-3.9%	45.1*	41.1%	85.2*	?	33.8
O=C(NCC1CCCO1)c1ccccc1 (stereo not drawn)	7.4%	3.0	27.8%	26.6	?	-33.6
COc1ccc2ccccc2c1/C=N/NC(=S)Nc1cc(S(=O)(=O)N2CCOCC2)ccc1N1CCOCC1	?	-1.9	5.22µM*	-5.6	1.65µM*	-33.7
CS(=O)(=O)Nc1ccc(C(=O)NCCSCc2c(F)cccc2Cl)cc1	-23.8%	1.5	-0.3%	2.4	?	8.8
CCc1ccc(-c2nc(CS(=O)CC(=O)O)c(C)o2)cc1 (stereo not drawn)	17.3%	46.0*	125.4%	52.9*	101.3%	-0.1
COc1ccc(-n2nc(C(=O)NCC(=O)N3CCCC(C)C3)c3ccccc3c2=O)cc1 (stereo not drawn)	-2.6%	18.0*	?	38.8	-21.7%	53.2
CCN(CC)S(=O)(=O)c1ccc(N2CCOCC2)c(NC(=O)CC23CC4CC(CC(Br)(C4)C2)C3)c1	-16.8%	-4.5	-19.6%	-6.2	10.4µM*	23.2
O=C(Nc1ccccc1C(=O)NC1CCCCC1)c1ccco1	-25.5%	-3.4	-22.0%	-4.2	?	-13.3
COc1ncccc1-c1nnn(-c2ccccc2Br)n1	-21.8%	·	·	·	·	41.9
CCC1CCc2sc(C(=O)NCC(c3ccc(OC)cc3)N3CCOCC3)cc2C1 (stereo not drawn)	?	·	11.7µM*	·	?	-9.7
Nc1nc2ccc(Br)cc2s1	·	·	·	·	·	-11.8
N#CCCN(Cc1ccccc1)C(C(=O)NC1CCCCC1)c1cc2ccccc2o1 (stereo not drawn)	·	·	·	·	·	-60.2*
SMILES	HCV inh	Cycloheximide cs	Pf growth 48h	Shiga toxin inh	Pf growth 96h	HCMV antiviral
CN(C)CCCOC(=O)c1cc2ccccc2o1	0.7%	1.3	2.62µM*	-3.4	?	6.0
CCOC(=O)c1cc2c(c(CCO)n1)[C@H](CCO)N(S(=O)C(C)(C)C)C2 (stereo partly drawn)	-17.2%[8.37 µM]	·	·	·	·	-11.9
C[C@H](Nc1nc(Br)cnc1N)c1ccccc1	·	·	·	·	·	11.3
CCN1C(=O)/C(=C/N2CCc3ccccc3C2)SC1=S	?	15.7*	28.6%	31.5	-18.9%	23.7
COCC(C)n1c(SCC(=O)N2CC(=O)Nc3ccccc32)nc2ccccc2c1=O (stereo not drawn)	7.0%	·	13.1µM*	·	?	-15.9
CC(=O)N(CCP(=O)(c1ccccc1)c1ccccc1)Cc1ccco1	15.6%	13.6	-9.1%	35.7	9.28µM*	9.6
COc1ccc(-c2cc(C(=O)Nc3c(C)n(C)n(-c4ccccc4)c3=O)no2)cc1OC	5.8%	2.9	-8.8%	-7.9	11.7%	0.7
CC(=O)c1ccc(N2CCN(C(=O)CN3C(=O)NC4(CCCCC4)C3=O)CC2)c(F)c1	-18.6%	·	?	·	?	-18.6
COC(=O)c1c(NC(=O)CSc2nccn2C)sc(C)c1C	?	·	?	·	-10.1%	-3.3
CCCCc1c(C)c(C#N)c2nc3ccccc3n2c1Nc1c(C)n(C)n(-c2ccccc2)c1=O	?	-1.9	1.85µM*	-20.6	2.08µM*	-90.0*
O=C(NCCO)C(=O)Nc1cc2c3c(c1)CC(=O)N3CCC2	8.6%	7.5	59.6%	9.3	55.1%	+
CCCn1c2ccccc2c2cnn(CC(=O)NCCc3ccc(S(N)(=O)=O)cc3)c(=O)c21	·	·	·	·	·	16.1
CCCCc1ccc(-n2nc3ccc(NC(=O)c4cc5ccccc5o4)cc3n2)cc1	·	·	·	·	·	-81.6*
Cc1ccc(C2(O)CN(c3ccccc3)C3=[N+]2CCS3)cc1 (stereo not drawn)	?	7.1	-28.6%	23.7	?	8.5
Cc1ccc(C)n1CCN1CCN(S(=O)(=O)c2ccc(F)cc2F)CC1	3.2%	-3.5	?	-7.5	13.1µM*	-3.6
CCc1ccccc1NS(=O)(=O)c1ccc(NC(=O)N2CCCC2)cc1	·	·	·	·	·	20.9
Cc1cccc(Nc2ncnc3onc(-c4ccc(F)cc4)c23)c1C	-16.0%	1.3	?	-4.7	?	-6.9
CCN1/C(=C/c2cccc[n+]2C)Sc2ccc(OC)cc21	3.55µM*	2.2	1.04µM*	-9.3	-27.5%	-93.6*
O=C(NNC(=O)C12CC3CC(CC(C3)C1)C2)c1cccc(O)c1	9.4%	2.4	6.9%	26.0	1.1%	-32.3
COc1cccc(NC(=O)N2CCCC2C(=O)NCc2ccc(Cl)cc2)c1 (stereo not drawn)	-2.8%	-1.6	8.7%	4.8	?	-5.7
Cc1ccc2nc(SCC(=O)Nc3ccccc3N3CCOCC3)c(C#N)cc2c1	?	1.5	7.38µM*	7.8	?	?
CCOC(=O)C(CC)Sc1nnc(COc2ccc(C)cc2)n1-c1ccccc1 (stereo not drawn)	?	-5.4	13.1µM*	-3.8	?	-27.3
CC(=O)Nc1ccccc1NC(=O)C/C(C)=N/NC(=O)Cc1cccc2ccccc12	-12.1%	-1.7	?	-0.8	?	-19.5
